Laboratory results reported in the supplement of paper PMC7411054.

Tests used:
Conditions in all cases: treatment time: 24 h
A549-ACTB-RAB5A [1] = experiment: lowest phenotypically active concentration; higher = less potent
In short: (§1)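 After 24 h at 0.3, 1, 3 or 9 µM, with four wells per treatment, fifteen gene-edited A549, HepG2 and WPMY1 reporter lines carrying BFP, GFP and RFP/FusionRed were imaged live. Each well's live-cell features were expressed relative to solvent control wells. Deviation required ≥3 of 4 wells past the 95th percentile of control Euclidean distances, and reproducibility a median replicate Pearson correlation over the 95th percentile of non-replicates. Phenotypic activity rested on both.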

A549-GM130-SQSTM1 [2] = experiment: as above
In short: as §1

A549-TUBA1B-RELA [3] = experiment: as above
In short: as §1

HepG2-ACTB-RAB5A [4] = experiment: as above
In short: as §1

HepG2-TP53BP1-CLTA [5] = experiment: as above
In short: as §1

A549-ACTB-RAB5A [6] = experiment: phenotypically active (imaging signature differs from DMSO and reproducible) at any of 0.3-9 uM (binary (1 = active, 0 = inactive)); higher = active
In short: as §1

A549-CANX-COX4 = experiment: as above
In short: as §1

A549-GM130-SQSTM1 [7] = experiment: as above
In short: as §1

A549-TP53BP1-CLTA = experiment: as above
In short: as §1

A549-TUBA1B-RELA [8] = experiment: as above
In short: as §1

HepG2-ACTB-RAB5A [9] = experiment: as above
In short: as §1

HepG2-CANX-COX4 = experiment: as above
In short: as §1

HepG2-GM130-SQSTM1 = experiment: as above
In short: as §1

HepG2-TP53BP1-CLTA [10] = experiment: as above
In short: as §1

HepG2-TUBA1B-RELA = experiment: as above
In short: as §1

WPMY1-ACTB-RAB5A = experiment: as above
In short: as §1

WPMY1-CANX-COX4 = experiment: as above
In short: as §1

WPMY1-GM130-SQSTM1 = experiment: as above
In short: as §1

WPMY1-TP53BP1-CLTA = experiment: as above
In short: as §1

WPMY1-TUBA1B-RELA = experiment: as above
In short: as §1

SMILES | lowest phenotypically active concentration (A549-ACTB-RAB5A [1]) [µM] | lowest phenotypically active concentration (A549-GM130-SQSTM1 [2]) [µM] | lowest phenotypically active concentration (A549-TUBA1B-RELA [3]) [µM] | lowest phenotypically active concentration (HepG2-ACTB-RAB5A [4]) [µM] | lowest phenotypically active concentration (HepG2-TP53BP1-CLTA [5]) [µM] | phenotypically active (A549-ACTB-RAB5A [6]) | phenotypically active (A549-CANX-COX4) | phenotypically active (A549-GM130-SQSTM1 [7]) | phenotypically active (A549-TP53BP1-CLTA) | phenotypically active (A549-TUBA1B-RELA [8]) | phenotypically active (HepG2-ACTB-RAB5A [9]) | phenotypically active (HepG2-CANX-COX4) | phenotypically active (HepG2-GM130-SQSTM1) | phenotypically active (HepG2-TP53BP1-CLTA [10]) | phenotypically active (HepG2-TUBA1B-RELA) | phenotypically active (WPMY1-ACTB-RAB5A) | phenotypically active (WPMY1-CANX-COX4) | phenotypically active (WPMY1-GM130-SQSTM1) | phenotypically active (WPMY1-TP53BP1-CLTA) | phenotypically active (WPMY1-TUBA1B-RELA)
CCCCNNC(=O)c1ccc(Br)cc1 | 1 | 3 | 3 | 1 | 1 | 1 (active) | 1 (active) | 1 (active) | 1 (active) | 1 (active) | 1 (active) | 1 (active) | 1 (active) | 1 (active) | 1 (active) | 0 (inactive) | 1 (active) | 1 (active) | 1 (active) | 1 (active)
C=CC(=O)Nc1cccc(Nc2nc(Nc3ccc(Oc4ccnc(C(=O)NC)c4)cc3)ncc2F)c1 | 9 | 9 | 9 | 9 | 9 | 1 (active) | 1 (active) | 1 (active) | 1 (active) | 1 (active) | 1 (active) | 0 (inactive) | 1 (active) | 1 (active) | 1 (active) | 1 (active) | 1 (active) | 1 (active) | 0 (inactive) | 0 (inactive)
N#CC[C@@H](C1CCCC1)n1cc(-c2ncnc3[nH]ccc23)cn1 [ruxolitinib-(S)] | 3 | 9 | 9 |  | 9 | 1 (active) | 1 (active) | 1 (active) | 1 (active) | 1 (active) | 0 (inactive) | 1 (active) | 1 (active) | 1 (active) | 1 (active) | 1 (active) | 1 (active) | 0 (inactive) | 0 (inactive) | 1 (active)
CC(C)(C)c1cc(C(=O)/C=C/c2ccc(C(=O)O)cc2)cc(C(C)(C)C)c1 | ≤ 0.3 | 1 | 1 | ≤ 0.3 | 9 | 1 (active) | 1 (active) | 1 (active) | 0 (inactive) | 1 (active) | 1 (active) | 1 (active) | 1 (active) | 1 (active) | 0 (inactive) | 1 (active) | 1 (active) | 1 (active) | 1 (active) | 1 (active)
O=c1c(-c2ccc(O)cc2)coc2cc(O[C@@H]3O[C@H](CO)[C@@H](O)[C@H](O)[C@H]3O)cc(O)c12 [Genistin] | 9 |  | 9 |  |  | 1 (active) | 1 (active) | 0 (inactive) | 1 (active) | 1 (active) | 0 (inactive) | 0 (inactive) | 0 (inactive) | 0 (inactive) | 0 (inactive) | 1 (active) | 1 (active) | 0 (inactive) | 1 (active) | 0 (inactive)
